Experimental data published in PubChem BioAssay (NCI).
The panel holds about 83,000 compounds, 20% with a hit somewhere; the sample as a whole holds those more often.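 Each cell line was grown in a 96-well plate and treated with one concentration of compound for 48 hours. Values below 10 were considered active.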 A number with no mark means an inactive call. The source made the active and inactive calls.

Assays:
Assay in all cases: NCI-60 one-dose screen, 48 h (100 = growth as untreated, 0 = no growth, -100 = all killed)
Conditions in all cases: 10 µM unless noted
DU-145 prostate = system: DU-145 prostate
K-562 leukemia = system: K-562 leukemia
MALME-3M melanoma = system: MALME-3M melanoma
MDA-MB-231 breast = system: MDA-MB-231 breast
RXF 393 renal = system: RXF 393 renal
SF-268 CNS = system: SF-268 CNS
SF-295 CNS = system: SF-295 CNS
SF-539 CNS = system: SF-539 CNS
UACC-257 melanoma = system: UACC-257 melanoma
M14 melanoma = system: M14 melanoma

Row | SMILES | growth (DU-145 prostate) | growth (K-562 leukemia) | growth (MALME-3M melanoma) | growth (MDA-MB-231 breast) | growth (RXF 393 renal) | growth (SF-268 CNS) | growth (SF-295 CNS) | growth (SF-539 CNS) | growth (UACC-257 melanoma) | growth (M14 melanoma)
1 | NS(=O)(=O)c1ccc(-n2ncc3c(NC4CCCCC4)ncnc32)cc1 | 100% | 54.4% | 108% | 85.9% | 13.4% | 116% | 48.9% | 90.9% | 79.6% | 98.2%
2 | O=C1C=CC(=O)N1c1ccccn1 | 111% | 94.5% | 124% | 102% | 126% | 99.1% | 105% | 99.8% | 105% | 105%
3 | N#Cc1c(-c2ccccc2)cc(-c2ccccc2)n(CC(=O)O)c1=O | 87.5% | 21.1% | 56.2% | 60.3% | 62.3% | 67.2% | 36.8% | 66.5% | 64.4% | 26.3%
4 | c1ccc(Nc2ccc(Nc3nc(-c4ccccc4)nc4ccccc34)cc2)cc1 | 75.1% | 6.16% (active) | 109% | 63% | 83% | 93.6% | 55.9% | 86.2% | 100% | 76%
5 | Cc1ccc(/C=C(/C#N)n2nnc3ncccc32)cc1 | -27.2% (active) | 5.03% (active) | 22.7% | -3.95% (active) | -28.4% (active) | 25.3% | 27.8% | -53.8% (active) | 31.1% | -4.85% (active)
6 | CC(=O)OCC(=O)[C@@]1(O)CC[C@H]2[C@@H]3CCC4=CC(=O)CC[C@]4(C)[C@@]3(F)[C@@H](O)C[C@@]21C | 96% | 108% | 120% | 103% | 129% | 91.5% | 115% | 90.8% | 94.6% | 85.7%
7 | Cc1cc2c(cc1C)[n+](Cc1ccc3ccccc3c1)cn2Cc1ccc2ccccc2c1 | -89.5% (active) | -57.3% (active) | -78.7% (active) | -75.7% (active) | -87% (active) | -81.2% (active) | -80.9% (active) | -93.2% (active) | -55.6% (active) | -78.8% (active)
8 | CC(=O)N1N=C(c2ccc(Cl)cc2)CC1c1c(C)nn(-c2ccccc2)c1N(C)Cc1ccccc1 (stereo not given) | 94.5% | 61.9% | 83.1% | 81.1% | 72.7% | 77.8% | 82.7% | 93.8% | 50.4% | 79.9%
9 | CC12CCC3C(=CCc4cc(O)ccc43)C1CCC2=O (stereo not given) | 115% | 91.5% | 90.5% | 102% | 113% | 106% | 92% | 102% | 113% | 105%
10 | C/C=C(/C(=C/C)c1ccc(O)cc1)c1ccc(O)cc1 | 28.2% | 22.8% | 23.1% | 49.1% | 8.39% (active) | 45.6% | 12% | -3.67% (active) | 53.9% | 15.4%
11 | OC(c1cc(-c2cccc(Cl)c2)nc2ccccc12)C1CCCCN1 (stereo not given) | -33.8% (active) | -47.2% (active) | -69.6% (active) | -6.36% (active) | -46.4% (active) | 21.4% | -47.5% (active) | -52.9% (active) | -91.9% (active) | -81.5% (active)
12 | Cc1n(Cc2ccc3ccccc3c2)c2ccccc2[n+]1Cc1ccc2ccccc2c1 | 0.672% (active) | -63.1% (active) | -39.7% (active) | -83.6% (active) | -88% (active) | -67.6% (active) | -37.6% (active) | -56.4% (active) | -53.9% (active) | -69% (active)
13 | O=C(/C=C/c1cccc(Nc2ccnc3cc(Cl)ccc23)c1)c1ccc(Cl)cc1 | 59.6% | 14.6% | 62.5% | 60.4% | 71.9% | 69.2% | 40.2% | 62.5% | 61.3% | 54.3%
14 | CCOC(=O)C(Br)=P(c1ccccc1)(c1ccccc1)c1ccccc1 | 124% | 105% | 94.3% | 92.6% | 79.9% | 120% | 110% | 101% | 98.9% | 111%
15 | CSc1nc2nc3c(c(-c4ccc(C)cc4)c2c(=O)[nH]1)CN(C)C/C3=C\c1ccc(C)cc1 | 99.4% | 103% | 120% | 86.3% | 109% | 90.9% | 111% | 124% | 79.7% | 104%
16 | O=C(Nc1ccccc1S)c1ccccc1 | 111% | 86.2% | 116% | 102% | 125% | 103% | 100% | 104% | 92.8% | 101%
17 | C[C@]12CCC(=O)C=C1CC[C@H]1[C@@H]3C[C@@H](O)[C@](O)(C(=O)CO)[C@@]3(C)C[C@H](O)[C@@]12F | 92.4% | 110% | 87% | 102% | 137% | 85.5% | 104% | 91.9% | 82.1% | 85.6%
18 | Cc1csc(C#Cc2cncc(O)c2)n1 | 116% | 127% | 96.7% | 107% | 69.9% | 131% | 121% | 108% | 98.5% | 111%
19 | N#CSCC1CC(O)(c2ccccc2)C(c2ccccc2)C(c2ccc(Cl)cc2)O1 (stereo not given) | -68.2% (active) | -6.84% (active) | -80.8% (active) | -52.2% (active) | -91.5% (active) | -34.1% (active) | -77.9% (active) | -96.4% (active) | -70.2% (active) | -77.8% (active)
20 | CCSc1nc(Nc2ccc(S(=O)(=O)Nc3ccon3)cc2)c(C#N)c(-c2cccc(Br)c2)n1 | 112% | 77.9% | 105% | 97% | 94.7% | 99.3% | 82% | 82.2% | 115% | 104%
21 | CCOc1cc(/C=C/C(=O)CC(=O)/C=C/c2ccc(OC(=O)CNc3nc4ccc(OC)cc4s3)c(OCC)c2)ccc1OC(=O)CNc1nc2ccc(OC)cc2s1 | 15.5% | 2.04% (active) | 94.4% | 64.5% | -29.9% (active) | 26% | 63.5% | 3.65% (active) | 67.6% | 21.1%
22 | OCCCc1n(Cc2ccc3ccccc3c2)c2ccccc2[n+]1Cc1ccc2ccccc2c1 | 48.1% | 9.14% (active) | -11.2% (active) | -17.7% (active) | 14.6% | 22.5% | 32.8% | 18.1% | -14.1% (active) | 3% (active)
23 | COCCOCCOCCOCCOc1ccc2c(c1)C(=O)c1nc3ncccc3c(=O)n1-2 | -95.1% (active) | -92% (active) | -96.2% (active) | 23.8% | -72% (active) | -19.2% (active) | -97% (active) | -89.6% (active) | -83.9% (active) | -90.4% (active)
24 | C=CCN(/C=C/CN(CC=C)CC=C)CC=C | 110% | 100% | 102% | 90.4% | 111% | 105% | 84.3% | 99.7% | 108% | 103%
25 | CN(C)c1ccc(-c2nc3ncc(Br)cc3o2)cc1 | 99.8% | 81.5% | 118% | 90.2% | 83.8% | 114% | 109% | 91.4% | 104% | 97.6%
26 | COc1cc(C2=NN(C=O)C(c3cccc(Nc4ccnc5cc(Cl)ccc45)c3)C2)cc(OC)c1OC (stereo not given) | 80.2% | 46.5% | 89.3% | 76.5% | 72.2% | 74.2% | 66.8% | 91.7% | 73.2% | 64.1%
27 | O=C(NC1CCCCC1)c1ccc(Nc2ncnc3c2cnn3-c2ccccc2)cc1 | 54.6% | 73.2% | 2.93% (active) | 8.76% (active) | 62.2% | 36.9% | 73.4% | 43.7% | 56.5% | 69.1%
